Data published in PubChem BioAssay (NCI).
The panel holds about 79,000 compounds, 15% with a hit somewhere; the sample as a whole holds those more often. The source made the active and inactive calls. Cut-off read from the data, not from the text of the source: active = growth inhibition above about 70%; inactive = the rest.

What was measured:
[1] = NCI Yeast Anticancer Drug Screen. Data for the rad50 strain (AID 155);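 note: 0% = growth of vehicle-only cultures of the same strain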; details: S. cerevisiae rad50 strain growth inhibition; at 50.0 µM; active compounds read high
Outline: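 Relative growth inhibition (compound vs vehicle) was measured in yeast with a defined repair-gene alteration.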

[2] = NCI Yeast Anticancer Drug Screen. Data for the mec2-1 strain (AID 157); details: S. cerevisiae mec2-1 strain, at 50.0 µM, active compounds read high
Outline: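 Strain: mec2-1 (DNA repair/cell cycle alteration). Compound exposure, then growth measured; inhibition expressed relative to vehicle.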

[3] = NCI Yeast Anticancer Drug Screen. Data for the sgs1 mgt1 strain (AID 161);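 note: 0% = growth of cultures given vehicle only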; details: S. cerevisiae sgs1 mgt1 strain, at 50.0 µM, active compounds read high
Outline: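 Test agents were incubated with a DNA-repair-mutant yeast strain. Growth was then read and compared against vehicle-treated controls.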

[4] = NCI Yeast Anticancer Drug Screen. Data for the cln2 rad14 strain (AID 165);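 note: 0% = growth equal to vehicle treated cultures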; details: S. cerevisiae cln2 rad14 strain, at 50.0 µM, active compounds read high
Outline: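 Compounds are applied to the cln2 rad14 yeast strain, and growth is then compared with that of vehicle-treated cultures to give inhibition.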

[5] = NCI Yeast Anticancer Drug Screen. Data for the bub3 strain (AID 167); details: S. cerevisiae bub3 mutant strain, at 50.0 µM, active compounds read high
Outline: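 Screening used yeast with an engineered genetic alteration affecting cell cycle control. Compound-exposed cultures were compared with vehicle cultures, and reduced growth was taken as inhibition.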

[6] = NCI Yeast Anticancer Drug Screen. Data for the mlh1 rad18 strain (AID 175); details: S. cerevisiae mlh1 rad18 strain growth inhibition; at 50.0 µM; active compounds read high
Outline: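 Read-out is yeast growth inhibition, calculated against vehicle-only controls. The compound was applied to a strain engineered with DNA damage repair alterations.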

Measured: growth inhibition

CC(C)(CO)NC(=O)c1ccccc1Br
inactive: [1] -31.9% | [2] -11.7% | [3] -8.6% | [4] 1.55% | [5] -13.9% | [6] 7.8%

O=C1/C(=C/c2ccccc2)N=C2Sc3c(nc[nH]c3=O)N12
inactive: [1] 16.5% | [2] -23.8% | [3] -12.4% | [4] -7.25% | [5] 10.4% | [6] -39.2%

CCOC(=O)/C(=N/O)c1ccccn1
inactive: [1] 0.4% | [2] -8.65% | [3] -4.35% | [4] 16.2% | [5] -5.35% | [6] -3.8%

CC(=O)c1cccc(N2COC(C)(C)c3nc4ccccc4n3C2)c1
inactive: [1] 5.9% | [2] -9.85% | [3] -20.1% | [4] 12.8% | [5] -19.9% | [6] -0.05%

Nc1ccc2c(c1)C(=O)c1ccccc1C2=O
inactive: [1] 4.4% | [2] -1.55% | [3] -12.9% | [4] 6.55% | [5] 8.95% | [6] -0.55%

O=C(Nc1cccc(Cl)c1Cl)Oc1ccc(Cl)cc1C(=O)c1ccccc1
inactive: [1] -7.8% | [2] -1% | [3] -17.1% | [4] 4.5% | [5] -12.9% | [6] -27.4%

CC1OC(c2ccccc2)OC1C (stereo unspecified)
inactive: [1] 18.6% | [2] -4.65% | [3] -6.9% | [4] -29.9% | [5] -18.9% | [6] 11.8%

Cc1ccc(OC(=O)Nc2ccc(C(=O)O)c(O)c2)cc1
inactive: [1] -10.9% | [2] 8.3% | [3] 9.2% | [4] -6.75% | [5] -4.7% | [6] -5.2%

C1CCC2(CC1)SCCS2
inactive: [1] 2% | [2] -18.4% | [3] -1.9% | [4] -48.9% | [5] -9.4% | [6] -10.4%

CC1CC2=Cc3c(O)c(O)cc(O)c3C(=O)C2=CO1 (stereo unspecified)
inactive: [1] -5.5% | [2] -31.7% | [3] -19.7% | [4] -11.6% | [5] -5.7% | [6] -19.1%

CCC(=O)Nc1cc([N+](=O)[O-])cc([N+](=O)[O-])c1
inactive: [1] 8.1% | [2] -7.3% | [3] -13.3% | [4] -32.5% | [5] -36.9% | [6] -23.6%

CC(=O)OCC(OC(C)=O)C(OC(C)=O)C(OC(C)=O)C1OC(=O)C(OC(C)=O)C1OC(C)=O (stereo unspecified)
inactive: [1] 0.5% | [2] -12% | [3] 3.8% | [4] 2.25% | [5] -0.75% | [6] 9.9%

NC(=O)NC(=O)N/N=C/c1ccccc1
inactive: [1] 23.2% | [2] 2.4% | [3] 2.8% | [4] 4.15% | [5] 7.6% | [6] 14.9%

Cc1ccccc1N=Nc1c(C)nc(N)nc1-c1ccccc1
inactive: [1] 1% | [2] 8.6% | [3] 6.2% | [4] -12.6% | [5] -14.5% | [6] 12.2%

CC1CC(Cc2ccccc2CC2CC(C)OC2=O)C(=O)O1 (stereo unspecified)
inactive: [1] 6.95% | [2] 12.6% | [3] -0.1% | [4] 10.8% | [5] 10.8% | [6] 22.9%

O=C(NNC(=O)c1ccc(Cl)cc1Cl)c1ccc2ccccc2c1
inactive: [1] 9.4% | [2] -42% | [3] -14.4% | [4] 6% | [5] -0.1% | [6] -0.55%

Oc1ccc(-c2cc(-c3c(O)cc(O)cc3O)on2)cc1
inactive: [1] 4.25% | [2] -1.45% | [3] -17.4% | [4] -2.85% | [5] -7.45% | [6] 9.35%

COc1ccc(-c2ccccc2C(=O)O)cc1
inactive: [1] -2.65% | [2] -14.8% | [3] 5.8% | [4] -12.5% | [5] -7.2% | [6] 8.1%

Cn1nc(-c2ccccc2)c2c(/C=C/c3ccc(F)cc3)onc2c1=O
inactive: [1] -14.4% | [2] -17.9% | [3] 8.55% | [4] 8.35% | [5] 0.05% | [6] -15.3%

ClC1CC/C=C\CC/C=C/CCC1Cl (stereo unspecified)
inactive: [1] 55.7% | [2] 48.1% | [3] 22.1% | [4] 32% | [5] 29.2% | [6] 41.3%

CN(C)C(=O)Nc1cccc2c(NC(=O)N(C)C)cccc12
inactive: [1] -1.4% | [2] 4.4% | [3] 10.7% | [4] 11.9% | [5] -4.45% | [6] -1.55%

Cc1cc(Br)c(NC(=S)SCc2ccc(Cl)cc2)cc1C
inactive: [4] 63.5%
active: [1] 88.2% | [2] 80% | [3] 82.6% | [5] 80% | [6] 95.8%

Nc1nc2ccc([N+](=O)[O-])cc2s1
inactive: [1] 6.15% | [2] -6.45% | [3] 10.8% | [4] -18.4% | [5] -12.8% | [6] -8.1%

Cc1ccc(C)n1-n1c(-c2ccccc2)n[nH]c1=O
inactive: [1] -19.8% | [2] -20.9% | [3] -2.7% | [4] -3.4% | [5] -27.7% | [6] -12.3%

NC(=O)c1nnn(-c2ccccc2)n1
inactive: [1] -9.75% | [2] -8.9% | [3] -10% | [4] -12.3% | [5] -5.75% | [6] -12.7%

O=c1oc2ccccc2cc1S(=O)(=O)c1ccc(Cl)cc1
inactive: [1] -0.9% | [2] 0.85% | [3] 3.7% | [4] -58% | [5] -9.75% | [6] -20.4%

CC(=O)OCC1OC(OC(C)=O)C(N)C(OC(C)=O)C1OC(C)=O (stereo unspecified)
inactive: [1] 2.15% | [2] 11.8% | [3] 11.9% | [4] 9.05% | [5] -15.9% | [6] 19.4%

CC(C#N)NCc1ccc(C(C)NC(C)C#N)cc1 (stereo unspecified)
inactive: [1] 4.5% | [2] 2.15% | [3] -43.8% | [4] -26.1% | [5] -10.8% | [6] -15.7%

CC12CCCC1C1CC=C3CC(SC4CCC5(C)C(=CCC6C7CCCC7(C)CCC65)C4)CCC3(C)C1CC2 (stereo unspecified)
inactive: [1] -2.05% | [2] -0.25% | [3] -21.5% | [4] -37.9% | [5] -17.6% | [6] -21.6%

COc1ccccc1N=NC1=C2Nc3ccccc3N=C1N(c1ccccc1OC)C(=S)N2c1ccccc1C
inactive: [1] -10.3% | [2] -11.3% | [3] -16.4% | [4] -11.5% | [5] -2.95% | [6] -30.4%

CC(C)/C=C(\C#N)C(=O)O
inactive: [1] -3.2% | [2] -13.5% | [3] -1.2% | [4] -0.8% | [5] -2.65% | [6] 1.3%

O/N=C1/C2C=CC(C2)C1Cl (stereo unspecified)
inactive: [1] 1.35% | [2] -5.75% | [3] 11.7% | [4] 13.7% | [5] -10.1% | [6] -16.9%

C[C@]12CCC[C@H](O)[C@H]1O2
inactive: [1] -6.45% | [2] 3.25% | [3] -16.1% | [4] 0.55% | [5] 0.5% | [6] -10.2%

COc1cc(C2SC(N)=Nc3c2c(C)nn3C(=O)c2ccccc2O)ccc1O (stereo unspecified)
inactive: [1] -4.9% | [2] 24.1% | [3] 22.5% | [4] -1.35% | [5] 40.4% | [6] 16%

CCOC(=O)C(=Cn1c(=S)[nH]c2cc(C)ccc21)C(=O)OCC
inactive: [1] -19.8% | [2] -39.1% | [3] -16.2% | [4] 13.6% | [5] 0.1% | [6] -11.8%

C1CCC2C(C1)CCCC2NC1=NCCO1 (stereo unspecified)
inactive: [1] 1.75% | [2] -23.7% | [3] 7.85% | [4] 12.8% | [5] -1.1% | [6] 12.3%

CCCCC(ON=C(C)C)C(=O)OC (stereo unspecified)
inactive: [1] 19.3% | [2] 31.6% | [3] -10.2% | [4] 12.1% | [5] 1.25% | [6] 24.4%

CN(C)c1ccc(/C(=N\O)C(=O)O)cc1
inactive: [1] -15.2% | [2] -13.3% | [3] -2.2% | [4] -9.1% | [5] 0.1% | [6] 1.55%

CC(C)=CCc1c(C)cc2cc3c(c(O)c2c1O)C(O)=CC(=O)C3(CC=C(C)C)C/C=C(\C)CO (stereo unspecified)
inactive: [1] 54.6% | [2] 37% | [3] 52.5% | [4] 47.2% | [5] 48.9% | [6] 46.1%

COC(=O)NC(=O)CCC(=O)O
inactive: [1] -0.15% | [2] -2.8% | [3] 0.95% | [4] -45.3% | [5] 7% | [6] 12.8%

NCC(=O)Nc1ccc(Cl)cc1C(=O)c1ccc[nH]1
inactive: [1] 1.4% | [2] -16% | [3] -27.6% | [4] -42.4% | [5] -53.5% | [6] 0.85%
